Laboratory results as given in PubChem BioAssay (NCATS).
Results filed as inconclusive are left out. Calls of active or inactive are those of the source. Unless noted, calls come from the whole dose curve; as a rule, active = well fitted curve in the direction sought with a large enough effect; inconclusive = small, poorly fitted or top-dose-only effect, or another doubt; inactive = no such curve, though single readings can be large; an effect the other way counts as inactive or inconclusive.

Assays:
[1] = Cell Viability - BJ (AID 421; calls by dose curve;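 note: potency is the fitted concentration of half-maximal effect; cells exposed to compound for 40 hours at 37 °C before readout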); details: BJ fibroblast viability, qHTS
In short: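 Luminescent ATP signal (CellTiter-Glo, 20 min at room temperature) served as the read-out of viable BJ cells after 40 hours of compound treatment. Responses were scaled between DMSO and 100 uM tamoxifen, and AC50 values were obtained by Hill modeling.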

[2] = Cell Viability - Jurkat (AID 426;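 active = dose-dependent loss of cell ATP signal giving a full or clear fitted curve, ranked by lower potency value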; note: potency is the fitted concentration of half-maximal effect); details: qHTS
In short: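 Luminescent ATP read-out (CellTiter-Glo, 20 min at room temperature) after 40 hr compound exposure at 37 °C of Jurkat E6-1 cells, 5000/well. Decreased ATP taken as cytotoxicity; AC50 from standard Hill equation.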

[3] = Cell Viability - Hek293 (AID 427;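 active = compounds whose dose-response curve shows a full or clear partial loss of cell viability, called from curve shape rather than a numeric limit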;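 note: potency is the fitted concentration of half-maximal effect; cells exposed to compound for 40 hours at 37 °C before reading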); details: qHTS
In short: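 Luminescent ATP read-out (CellTiter-Glo, 20 min RT) after 40 hr compound exposure at 37 °C in complete medium. Signal normalized to DMSO (basal) and 100 uM tamoxifen (100% inhibition); concentration-response fitted with the standard Hill equation to give AC50.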

[4] = Cell Viability - HepG2 (AID 433; calls by dose curve;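 note: potency is the fitted concentration of half-maximal effect; potency for ATP loss meaning cytotoxicity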); details: qHTS
In short: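 HepG2 cells, 1500 per well, treated 40 hr at 37 °C in complete medium; viability from intracellular ATP by CellTiter-Glo luminescence. Normalized to DMSO and 100 uM tamoxifen; AC50 from Hill fit of qHTS concentration-response.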

[5] = Cell Viability - MRC5 (AID 434; calls by dose curve;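 note: potency is the fitted concentration of half-maximal effect; potency reflects cytotoxicity seen as loss of intracellular ATP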); details: MRC5 lung fibroblast viability, qHTS
In short: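 AC50 values come from Hill-equation fits of intracellular ATP loss, measured by CellTiter-Glo luminescence. Normal lung fibroblasts (MRC5) had 40 hr compound treatment at 37 C, normalized between DMSO and 100 uM tamoxifen.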

[6] = Cell Viability - SK-N-SH (AID 435; calls by dose curve; note: potency is the fitted concentration of half-maximal effect); details: SK-N-SH neuroblastoma cell viability qHTS
In short: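 SK-N-SH neuroblastoma cells (1500/well) treated 40 h at 37 °C in complete medium; viability read as cellular ATP by CellTiter-Glo luminescence. Normalized to DMSO and 100 uM tamoxifen; AC50 from Hill fits of qHTS concentration-response.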

[7] = target: Mitogen-activated protein kinase 10 (Mus musculus) (UniProt Q61831); assay: JNK3 AlphaScreen Assay (AID 530; active = well fitted curve in either direction with a large enough effect, not every such curve was filed as active;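 note: kinase came from lysate of stimulated human HepG2 cells; signal reports phosphorylation of biotinylated GST-cJun 1-79 at Ser73 with 10 µM ATP; % is set by controls: 0 for no effect and ±100 for the full control effect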); details: JNK3 lysate, c-Jun phosphorylation; series mostly up to 57.1 µM
In short: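 Kinase buffer: 20 mM Tris-HCl pH 7.6, 10 mM MgCl2, 1 mM DTT, 0.1 mM Na3VO4, 0.01% Tween-20; ATP 10 uM. Substrate biotin-GST-cJun(1-79), enzyme from activated HepG2 lysates. Detection by Ser73 phospho-antibody AlphaScreen.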

[8] = Cell Viability - N2a (AID 540); details: N2a mouse neuroblastoma cell viability; activity change, negative = cytotoxicity: at 92.2 µM (top of the series);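 note: plate controls were DMSO alone for no effect and tamoxifen control for full effect; nearly all actives have a fitted effect of over 45% in size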
In short: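 N2a mouse neuroblastoma, 1500 cells/well, 5 hr settle; compound 40 hr, 37 °C; CellTiter-Glo 20 min RT; luminescence; Hill-fit AC50.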

[9] = Cell Viability - NIH 3T3 (AID 541); details: NIH 3T3 cell viability, qHTS; activity change, negative = cytotoxicity: at 92.2 µM (top of the series);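 note: plate controls were DMSO alone for no effect and tamoxifen positive control for full effect; nearly all actives have a fitted effect of over 25% in size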
In short: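 qHTS format; 40 hr compound exposure, 37 °C; CellTiter-Glo luminescence (cellular ATP) read-out after 20 min at RT. Decrease in ATP = cytotoxicity; AC50 from standard Hill fit.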

[10] = Cell Viability - HUV-EC-C (AID 542); details: HUV-EC-C endothelial cell viability, qHTS; series mostly up to 92.2 µM; note: % is set by controls: 0 for no effect and ±100 for the full control effect; nearly all actives have a fitted effect of over 35% in size
In short: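 Luminescent ATP read-out (CellTiter-Glo, 20 min room temperature) after 40 hr compound treatment of HUV-EC-C cells at 37 °C. Concentration-response data fitted with the standard Hill equation to give AC50; tamoxifen and doxorubicin served as positive controls.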

[11] = Cell Viability - H-4-II-E (AID 543); details: H-4-II-E rat hepatoma viability; series mostly up to 92.2 µM; note: % is set by controls: 0 for no effect and ±100 for the full control effect; nearly all actives have a fitted effect of over 35% in size
In short: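 qHTS, rat hepatoma H-4-II-E, 1500 cells/well; 40 hr compound exposure, 37 °C; CellTiter-Glo ATP luminescence after 20 min RT; AC50 by standard Hill fit.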

[12] = Cell Viability - SH-SY5Y (AID 544); details: SH-SY5Y neuroblastoma cell viability; viability change, negative = cytotoxic: at 92.2 µM (top of the series); note: nearly all actives have a fitted effect of over 55% in size
In short: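 SH-SY5Y, 1500 cells/well, 5 hr pre-incubation 37 °C; cpd 40 hr 37 °C; CellTiter-Glo 20 min RT; luminescence (ATP) read. qHTS concentration-response, Hill fit → AC50. Tamoxifen, doxorubicin as positive controls.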

[13] = Cell Viability - Renal Proximal Tubule (AID 545); details: renal proximal tubule cells viability, primary cells of rat origin; series mostly up to 91.7 µM; note: nearly all actives have a fitted effect of over 40% in size
In short: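 Rat renal proximal tubule primary cells, 1000/well, exposed to compounds for 40 hr at 37 °C in complete medium; cellular ATP read by CellTiter-Glo luminescence. AC50 from concentration-response fitted with standard Hill equation.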

[14] = Cell Viability - Mesenchymal (AID 546); details: mesenchymal cells viability, qHTS; series mostly up to 91.7 µM;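 note: cells exposed to compound for 40 hours before reading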
In short: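 CellTiter-Glo luminescence (intracellular ATP, 20 min room temperature) after 40 hr compound exposure at 37 °C of 1000 glomerulus-derived human kidney mesenchymal cells/well; AC50 values obtained by fitting qHTS concentration-response data to the Hill equation.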

[15] = Cellular Toxicity (caspase-3) HepG2 (AID 654); details: HepG2 caspase-3 activation, luminescence; series mostly up to 92.2 µM;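 note: cells exposed to compound for 16 hours before reading; 0% = DMSO alone and 100% = caspase signal from 100 µM tamoxifen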
In short: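 Luminescent Caspase-Glo 3/7 readout after 16 hr compound exposure of human hepatocellular carcinoma HepG2 cells at 37 °C; qHTS concentration-response, normalized DMSO = 0%, 100 uM tamoxifen = 100%; AC50 by standard Hill equation.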

[16] = Cellular Toxicity (caspase-3) Jurkat (AID 655); details: Jurkat caspase-3 activation, luminescence; caspase-3 activation: at 92.2 µM (top of the series), DMSO = 0%, tamoxifen = 100%;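 note: cells exposed to compound for 16 h at 37 °C before reading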
In short: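 Jurkat cells (5000/well) in complete medium exposed 16 h at 37 C; caspase-3/7 activity read by Caspase-Glo luminescence after 20 min at room temperature. Normalized to DMSO and 100 uM tamoxifen; AC50 from Hill fits.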

[17] = Cellular Toxicity (caspase-3) HUV-EC-C (AID 656); details: HUV-EC-C cells, caspase-3 activation (apoptosis), vehicle = 0, 100 µM tamoxifen = 100%; series mostly up to 92.2 µM
In short: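 HUV-EC-C cells (1000/well) in complete medium, compound-treated 16 h at 37 °C; caspase-3/7 activity read by Caspase-Glo 3/7 luminescence. Normalized to DMSO (basal) and 100 uM tamoxifen (100%); AC50 from Hill-equation concentration-response fits.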

[18] = Cellular Toxicity (caspase-3) SHSY5Y (AID 657); details: SH-SY5Y caspase-3 activation, DMSO zero, 10 µM staurosporine = 100%; series mostly up to 91.7 µM
In short: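 SH-SY5Y human neuroblastoma cells, 1500/well, exposed to compound for 16 hours at 37 °C in complete medium. Caspase-3/7 activity read by Caspase-Glo luminescence after 1 hr at room temperature, normalized to DMSO and 10 uM staurosporine; AC50 from Hill fit.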

[19] = Cellular Toxicity (caspase-3) BJ (AID 658); details: BJ fibroblasts, luminescence, normalized: DMSO 0%, staurosporine 100%; series mostly up to 91.7 µM
In short: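 Caspase-Glo 3/7 luminescence, read 1 hr after reagent at room temperature, in normal BJ fibroblasts exposed 16 hours at 37 °C. AC50 values from Hill-equation concentration-response, scaled between DMSO basal and 10 uM staurosporine as 100%.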

[20] = Cellular Toxicity (caspase-3) MRC-5 (AID 659); details: MRC-5 cells, luminescence, normalized: DMSO 0%, 10 µM staurosporine 100%; series mostly up to 91.7 µM
In short: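 Luminescent Caspase-Glo 3/7 read-out (1 h, room temperature) after a 16 h, 37 °C compound exposure of MRC-5 lung fibroblasts at 1500 cells/well. Concentration-response AC50 from Hill equation; 0% DMSO, 100% 10 uM staurosporine.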

CCCCCCCCCCCCC1CO1 (stereo not given)
inactive: Potency [1] > 92 µM | Potency [2] > 92 µM | Potency [3] > 92 µM | Potency [4] > 92 µM | Potency [5] > 92 µM | Potency [6] > 92 µM | outcome [7] | activity change, negative = cytotoxicity [8] 6.57% | Potency [9] | Potency [10] | Potency [11] | Potency [12] | Potency [13] | Potency [14] | Potency [15] | caspase-3 activation [16] -0.853% | outcome [17] | outcome [18] | outcome [19] | outcome [20]

CCCCC(CC)C(=O)O (stereo not given)
inactive: Potency [1] > 92 µM | Potency [2] > 92 µM | Potency [3] > 92 µM | Potency [4] > 92 µM | Potency [5] > 92 µM | Potency [6] > 92 µM | outcome [7] | activity change, negative = cytotoxicity [8] 4.15% | Potency [9] | Potency [10] | Potency [11] | Potency [12] | Potency [13] | Potency [14] | Potency [15] | caspase-3 activation [16] 1.13% | outcome [17] | outcome [18] | outcome [19] | outcome [20]

O=C(O)CNC(=O)c1ccc(CO)o1
inactive: Potency [1] > 92 µM | Potency [2] > 92 µM | Potency [3] > 92 µM | Potency [4] > 92 µM | Potency [5] > 92 µM | Potency [6] > 92 µM | outcome [7] | activity change, negative = cytotoxicity [8] -13.4% | Potency [9] | Potency [10] | Potency [11] | Potency [12] | Potency [13] | Potency [14] | Potency [15] | caspase-3 activation [16] -2.47% | outcome [17] | outcome [18] | outcome [19] | outcome [20]

CC/C(C)=N/O
inactive: Potency [1] > 92 µM | Potency [2] > 92 µM | Potency [3] > 92 µM | Potency [4] > 92 µM | Potency [5] > 92 µM | Potency [6] > 92 µM | outcome [7] | activity change, negative = cytotoxicity [8] 3.53% | Potency [9] | Potency [10] | Potency [11] | Potency [12] | Potency [13] | Potency [14] | Potency [15] | caspase-3 activation [16] -0.144% | outcome [17] | outcome [18] | outcome [19] | outcome [20]

CCCCCCCCN
inactive: Potency [1] > 92 µM | Potency [2] > 92 µM | Potency [3] > 92 µM | Potency [4] > 92 µM | Potency [5] > 92 µM | Potency [6] > 92 µM | outcome [7] | activity change, negative = cytotoxicity [8] 7.89% | Potency [9] | Potency [10] | Potency [11] | Potency [12] | Potency [13] | Potency [14] | Potency [15] | caspase-3 activation [16] 1.3% | outcome [17] | outcome [18] | outcome [19] | outcome [20]

CCOCC(=O)O
inactive: Potency [1] > 92 µM | Potency [2] > 92 µM | Potency [3] > 92 µM | Potency [4] > 92 µM | Potency [5] > 92 µM | Potency [6] > 92 µM | outcome [7] | activity change, negative = cytotoxicity [8] -1.83% | Potency [9] | Potency [10] | Potency [11] | Potency [12] | Potency [13] | Potency [14] | Potency [15] | caspase-3 activation [16] -1.08% | outcome [17] | outcome [18] | outcome [19] | outcome [20]
